Test results published in PubChem BioAssay.
Values without a mark were called inactive. Records with an inconclusive call do not appear. Active and inactive are the calls of the source.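 Rule for the calls, unless noted: active = cell viability at or below a set limit in both duplicate runs, the limit being the all-compound median minus 4 SD (cut at about 23% in these data, passing the limit was not always enough); inconclusive = no clear call, values can overlap the other calls; inactive = the rest.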

What was measured:
[1] = S. cerevisiae growth inhibition in permissive medium (OD615), pilot counter-assay for S. cerevisiae lifespan shortening project, permissive growth control (AID 705;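 active = growth inhibition above 25% in both replicates, a cutoff set 3 SD above the mean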); details: OD615, 24 h, at 10 µM, stronger effect = higher value
[2] = S. cerevisiae growth inhibition in restrictive medium, OD615, pilot screen, restrictive growth control, yeast lifespan reduction project (AID 706;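 active = growth inhibition above a set limit, 3 SD over mean compound inhibition, in both replicates, cut at about 43% in these data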;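 note: modified DeaD lifespan yeast strain shifted to restrictive glucose medium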); details: OD615, 48 h, at 10 µM, stronger effect = higher value
[3] = doxorubicin toxicity protection in MRP-1 cells – H69AR cells, CellTiter-Glo, duplicate, MRP-1 activator project, pilot screen (AID 807;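 active = viability increase at or above a cutoff of the median across tested compounds plus 3 SD, cut at about 8.5% in these data, passing the limit was not always enough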;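 note: compound pretreatment 18-22 h then 72 h combined with doxorubicin; 0% = doxorubicin alone and 100% = vehicle without doxorubicin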); details: H69AR viability with doxorubicin, CellTiter-Glo luminescence; at 10 µM; stronger effect = higher value
[4] = viability of HCT116 without oncogenic beta-catenin – human colon tumor cells, pilot screen (AID 823); details: HCT116 beta-catenin knockout viability, CellTiter-Glo, 60 h; at 10 µM; stronger effect = lower value;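 note: 0% = wells killed by 20 µM Hyamine and 100% = untreated DMSO cell wells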
[5] = viability of PTEN-null HCT116 cells – cell-based, HCT116 clonal line, CellTiter-Glo, pilot screen (AID 824;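 active = viability at or below 27.92% in each of two runs, the all-compound median minus 4 SD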;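 note: 0% = 20 µM Hyamine control and 100% = vehicle cell control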); details: HCT116 PTEN-deleted viability, 60 h, at 10 µM, stronger effect = lower value
[6] = RAM pathway blockade in budding yeast – dse1pr::URA3 reporter, 5-FOA selection, pilot screen (AID 869;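 active = inhibition over a set limit, the all-compound mean plus 3 SD, in both replicate runs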;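 note: 0% = DMSO wells with no growth and 100% = 10 µM 1-NA-PP1 with full growth; RAM network block rescues cells from 5-FOA so hits raise OD615 growth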); details: S. cerevisiae dse1pr::URA3 5-FOA growth, OD615, 2 d; at 10 µM; stronger effect = higher value; strain carries analog-sensitive mutant Cbk1 kinase

Cc1cc(C)n(-c2nc3ccccc3nc2Nc2ccc3c(c2)OCO3)n1
growth inhibition [1]: -18.7%
growth inhibition [2]: 1.25%
viability increase [3]: 6.2%
viability [4]: 87.7%
viability [5]: 81.7%
inhibition [6]: 6.39% (active)

COc1cccc(NC(=O)c2ccc(S(=O)(=O)N3CCCCC3)cc2)c1
growth inhibition [1]: 4.79%
growth inhibition [2]: 5.21%
viability increase [3]: -1.52%
viability [4]: 95.6%
viability [5]: 85.7%
inhibition [6]: 1.28%

Cc1ccc(-c2nc(C(=O)NC3CCCCCC3)no2)cc1
growth inhibition [1]: -6.78%
growth inhibition [2]: 5.45%
viability increase [3]: 4.07%
viability [4]: 103%
viability [5]: 104%
inhibition [6]: -0.1%

O=C1CCCN1CCCNc1ncnc2c1cnn2-c1ccc(Cl)cc1
growth inhibition [1]: 0.48%
growth inhibition [2]: 1.48%
viability increase [3]: -0.95%
viability [4]: 85%
viability [5]: 77%
inhibition [6]: 1.3%

COC(=O)c1ccc2c(c1)N(Cc1ccccc1F)C(=O)c1ccccc1S2=O (configuration not stated)
growth inhibition [1]: -13.9%
growth inhibition [2]: -2.4%
viability increase [3]: -4.03%
viability [4]: 75.9%
viability [5]: 74%
inhibition [6]: 1.02%

COc1cc2c(cc1OC)C(C)N(C(=O)c1cc3ccccc3o1)CC2 (configuration not stated)
growth inhibition [1]: -11.9%
growth inhibition [2]: 10.2%
viability increase [3]: -3.13%
viability [4]: 37.3%
viability [5]: 42.7%
inhibition [6]: 1.52%

Cc1c(S(=O)(=O)N2CCc3ccccc3C2)c(=O)n(C)c(=O)n1C
growth inhibition [1]: -14.9%
growth inhibition [2]: -10.4%
viability increase [3]: -0.16%
viability [4]: 103%
viability [5]: 97.9%
inhibition [6]: 2.17%

Nc1ccc(S(=O)(=O)N2CCCc3ccccc32)cc1
growth inhibition [1]: -18.7%
growth inhibition [2]: -24%
viability increase [3]: -3.42%
viability [4]: 83%
viability [5]: 83%
inhibition [6]: 1.49%

CCCc1nnc(NC(=O)c2ccncc2)s1
growth inhibition [1]: -5.46%
growth inhibition [2]: -3.19%
viability increase [3]: 0.44%
viability [4]: 103%
viability [5]: 99.1%
inhibition [6]: 1.42%

O=C1c2ccccc2C(Nc2ccc(S(=O)(=O)N3CCOCC3)cc2)N1c1cccnc1 (configuration not stated)
growth inhibition [1]: -3.45%
growth inhibition [2]: -1.27%
viability increase [3]: -0.92%
viability [4]: 102%
viability [5]: 97%
inhibition [6]: -0.33%

CN(C)c1ccc(-c2noc(C3CCN(S(=O)(=O)c4cccc(Cl)c4)CC3)n2)cc1
growth inhibition [1]: -5.86%
growth inhibition [2]: -11.7%
viability increase [3]: 3.01%
viability [4]: 82.5%
viability [5]: 94.2%
inhibition [6]: 2.6%

CC1CCN(c2nc(-c3ccccc3)cc(C(F)(F)F)n2)CC1
growth inhibition [1]: -10.7%
growth inhibition [2]: -11%
viability increase [3]: -1.76%
viability [4]: 88.1%
viability [5]: 90.6%
inhibition [6]: 2.21%

Cc1cccc(N2CCN(C(=O)c3cc4c(C)nc5ccccc5c4o3)CC2)c1C
growth inhibition [1]: -8.18%
growth inhibition [2]: -1.81%
viability increase [3]: 4.84%
viability [4]: 71.7%
viability [5]: 78.2%
inhibition [6]: -1.31%

CCOC(=O)c1ccccc1NC1c2ccccc2C(=O)N1c1ccc(C)cn1 (configuration not stated)
growth inhibition [1]: -11.3%
growth inhibition [2]: 6.58%
viability increase [3]: -2.23%
viability [4]: 72.9%
viability [5]: 79.6%
inhibition [6]: 2.52%

Cc1cccc(C)c1OCc1nnc(SCC(=O)Nc2nccs2)o1
growth inhibition [1]: -0.12%
growth inhibition [2]: 0.57%
viability increase [3]: -1.15%
viability [4]: 94%
viability [5]: 87.4%
inhibition [6]: 2.88%

COc1ccc(OC)c(NC(=O)CN(c2ccc(C(C)C)cc2)S(=O)(=O)c2c(C)noc2C)c1
growth inhibition [1]: -11.5%
growth inhibition [2]: -12.1%
viability increase [3]: -4.81%
viability [4]: 56.5%
viability [5]: 48.1%
inhibition [6]: 2.27%

CCOC(=O)C1CCCN(C(=O)CCCn2nc(C)n3c(cc4sccc43)c2=O)C1 (configuration not stated)
growth inhibition [1]: -4.78%
growth inhibition [2]: -16.8%
viability increase [3]: -1.97%
viability [4]: 102%
viability [5]: 94.3%
inhibition [6]: 1.37%
